Reference: the supplement of paper PMC12819154, “High-throughput peptide-centric local stability assay extends protein–ligand identification to membrane proteins, tissues and bacteria” (Nature Structural & Molecular Biology, 2025)

Compound: Nc1ncnc2c1ncn2[C@@H]1O[C@H](COP(=O)(O)OP(=O)(O)OP(=O)(O)O)[C@@H](O)[C@H]1O [adenosine 5'-triphosphate]
Assay: log2 fold change of tryptic peptide abundance, ligand vs vehicle (limited proteolysis) (log2 ratio); higher = more trypsin-susceptible (destabilized)
Conditions: ligand concentration: 5 mM; sample: E. coli desalted lysate; replicate design: treated before aliquoting
Protocol: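 HT-PELSA: desalted E. coli K-12 BW25113 lysate (with 12 mM MgCl2) incubated with 5 mM ATP (pH 7) or water for 30 min at 25 C, then a 4 min trypsin pulse at 22 C. Peptides were quantified by DIA-MS (4 replicates). Value is the peptide log2 fold change (treated/control); negative = stabilized. Scale: negative = ligand-stabilized region.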
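Note: lysate desalted by size exclusion to strip endogenous ATP, peptide intensities built from DIA-NN precursor signals, and peptides missing any value discarded before comparison.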

UniProt P09980, sequence (P09980 whole entry): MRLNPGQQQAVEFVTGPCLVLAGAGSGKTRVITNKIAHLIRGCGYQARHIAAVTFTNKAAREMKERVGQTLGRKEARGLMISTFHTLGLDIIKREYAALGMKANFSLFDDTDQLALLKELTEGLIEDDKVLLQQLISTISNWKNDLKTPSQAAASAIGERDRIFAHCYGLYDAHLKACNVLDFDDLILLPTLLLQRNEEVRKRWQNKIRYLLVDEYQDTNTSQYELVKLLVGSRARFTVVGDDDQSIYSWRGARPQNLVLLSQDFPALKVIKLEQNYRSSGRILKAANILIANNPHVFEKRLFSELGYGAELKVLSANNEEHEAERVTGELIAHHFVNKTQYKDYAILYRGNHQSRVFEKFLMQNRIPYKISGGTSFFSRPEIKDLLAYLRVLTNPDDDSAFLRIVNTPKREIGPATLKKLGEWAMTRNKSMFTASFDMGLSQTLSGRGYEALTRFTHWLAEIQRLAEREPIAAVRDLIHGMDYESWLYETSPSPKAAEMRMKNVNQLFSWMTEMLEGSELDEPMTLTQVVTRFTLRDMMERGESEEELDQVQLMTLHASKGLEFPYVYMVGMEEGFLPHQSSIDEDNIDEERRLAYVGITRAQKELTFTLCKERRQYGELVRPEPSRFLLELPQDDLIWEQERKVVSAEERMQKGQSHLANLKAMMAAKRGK
UniProt P23883, sequence (P23883 whole entry): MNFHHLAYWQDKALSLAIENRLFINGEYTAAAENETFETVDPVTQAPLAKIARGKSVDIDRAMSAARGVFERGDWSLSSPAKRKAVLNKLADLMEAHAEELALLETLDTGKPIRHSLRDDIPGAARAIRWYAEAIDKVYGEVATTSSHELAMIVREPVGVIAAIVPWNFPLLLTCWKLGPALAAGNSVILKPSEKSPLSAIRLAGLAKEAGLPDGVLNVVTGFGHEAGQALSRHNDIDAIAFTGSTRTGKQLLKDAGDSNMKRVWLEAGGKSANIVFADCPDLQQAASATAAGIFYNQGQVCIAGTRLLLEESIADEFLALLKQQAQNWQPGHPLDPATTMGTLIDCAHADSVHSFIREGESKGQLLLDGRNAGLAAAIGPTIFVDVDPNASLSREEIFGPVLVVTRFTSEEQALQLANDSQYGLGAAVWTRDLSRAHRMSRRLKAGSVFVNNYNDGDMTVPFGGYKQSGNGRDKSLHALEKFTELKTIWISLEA
UniProt P0CB39, sequence (P0CB39 whole entry): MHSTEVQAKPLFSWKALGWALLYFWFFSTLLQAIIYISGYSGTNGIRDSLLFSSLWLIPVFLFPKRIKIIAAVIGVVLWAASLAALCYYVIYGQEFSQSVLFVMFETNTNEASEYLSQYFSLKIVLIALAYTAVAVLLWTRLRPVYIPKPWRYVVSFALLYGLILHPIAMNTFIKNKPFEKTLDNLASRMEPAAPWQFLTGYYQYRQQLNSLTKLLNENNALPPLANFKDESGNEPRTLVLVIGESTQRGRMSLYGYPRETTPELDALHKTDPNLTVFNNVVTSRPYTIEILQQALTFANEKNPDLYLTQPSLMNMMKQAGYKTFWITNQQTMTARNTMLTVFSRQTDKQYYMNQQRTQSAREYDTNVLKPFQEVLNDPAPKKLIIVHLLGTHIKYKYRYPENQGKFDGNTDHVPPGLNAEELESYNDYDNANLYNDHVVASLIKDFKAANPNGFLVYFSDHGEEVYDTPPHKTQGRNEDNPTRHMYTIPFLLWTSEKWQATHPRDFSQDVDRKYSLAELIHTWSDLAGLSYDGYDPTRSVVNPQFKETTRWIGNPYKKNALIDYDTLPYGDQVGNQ
UniProt P36999, sequence (P36999 whole entry): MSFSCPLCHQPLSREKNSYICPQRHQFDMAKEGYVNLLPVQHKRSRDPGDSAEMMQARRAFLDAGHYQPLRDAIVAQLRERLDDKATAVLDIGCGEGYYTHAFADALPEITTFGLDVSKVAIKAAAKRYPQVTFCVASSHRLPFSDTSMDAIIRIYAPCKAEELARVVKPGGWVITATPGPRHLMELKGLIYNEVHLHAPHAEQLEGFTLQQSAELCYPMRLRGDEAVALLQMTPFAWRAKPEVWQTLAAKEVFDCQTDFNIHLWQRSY
UniProt P37636, sequence (P37636 whole entry): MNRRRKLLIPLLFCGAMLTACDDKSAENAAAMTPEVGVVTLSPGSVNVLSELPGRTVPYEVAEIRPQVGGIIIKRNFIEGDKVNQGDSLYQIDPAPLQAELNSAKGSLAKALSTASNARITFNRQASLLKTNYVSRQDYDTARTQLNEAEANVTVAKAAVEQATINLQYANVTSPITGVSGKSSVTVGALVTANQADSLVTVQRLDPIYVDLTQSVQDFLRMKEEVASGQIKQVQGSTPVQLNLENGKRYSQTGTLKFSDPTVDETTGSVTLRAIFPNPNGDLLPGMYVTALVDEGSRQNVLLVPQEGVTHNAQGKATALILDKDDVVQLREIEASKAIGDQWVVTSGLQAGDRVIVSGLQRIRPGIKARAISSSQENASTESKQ
UniProt P37747, sequence (P37747 whole entry): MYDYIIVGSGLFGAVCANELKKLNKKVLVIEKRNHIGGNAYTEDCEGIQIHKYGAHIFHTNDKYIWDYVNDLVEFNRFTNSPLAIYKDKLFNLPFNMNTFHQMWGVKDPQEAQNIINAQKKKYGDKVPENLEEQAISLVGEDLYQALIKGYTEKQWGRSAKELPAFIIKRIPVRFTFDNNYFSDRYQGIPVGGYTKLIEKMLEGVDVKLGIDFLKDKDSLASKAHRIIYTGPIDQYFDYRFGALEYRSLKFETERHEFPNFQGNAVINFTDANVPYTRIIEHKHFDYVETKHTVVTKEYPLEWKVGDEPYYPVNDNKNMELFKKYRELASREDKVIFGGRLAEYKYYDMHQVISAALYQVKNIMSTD
UniProt P36672, sequence (P36672 whole entry): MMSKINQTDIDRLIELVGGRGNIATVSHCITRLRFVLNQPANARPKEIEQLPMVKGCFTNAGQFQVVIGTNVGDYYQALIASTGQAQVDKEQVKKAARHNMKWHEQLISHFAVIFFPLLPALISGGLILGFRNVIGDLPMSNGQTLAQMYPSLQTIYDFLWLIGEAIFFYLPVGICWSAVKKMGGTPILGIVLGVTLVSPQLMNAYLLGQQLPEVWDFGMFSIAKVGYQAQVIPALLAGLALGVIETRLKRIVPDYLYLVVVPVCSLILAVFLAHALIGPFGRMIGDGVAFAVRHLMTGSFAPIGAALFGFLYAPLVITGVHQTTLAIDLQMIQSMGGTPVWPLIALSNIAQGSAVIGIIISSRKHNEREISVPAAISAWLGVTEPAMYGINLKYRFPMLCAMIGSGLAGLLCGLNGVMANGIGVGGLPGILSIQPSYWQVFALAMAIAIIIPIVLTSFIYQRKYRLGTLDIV
UniProt P07023, sequence (P07023 whole entry): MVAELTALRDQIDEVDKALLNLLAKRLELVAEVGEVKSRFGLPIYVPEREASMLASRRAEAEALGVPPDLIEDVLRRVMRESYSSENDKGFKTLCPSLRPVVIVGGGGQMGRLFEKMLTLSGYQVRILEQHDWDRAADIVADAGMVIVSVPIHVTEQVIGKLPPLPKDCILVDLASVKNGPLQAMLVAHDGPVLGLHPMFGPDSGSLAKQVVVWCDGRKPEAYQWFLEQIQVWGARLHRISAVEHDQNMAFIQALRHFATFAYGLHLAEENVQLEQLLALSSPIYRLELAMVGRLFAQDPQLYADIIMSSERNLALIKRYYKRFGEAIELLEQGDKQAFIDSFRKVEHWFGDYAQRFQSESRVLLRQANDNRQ
UniProt P31808, sequence (P31808 whole entry): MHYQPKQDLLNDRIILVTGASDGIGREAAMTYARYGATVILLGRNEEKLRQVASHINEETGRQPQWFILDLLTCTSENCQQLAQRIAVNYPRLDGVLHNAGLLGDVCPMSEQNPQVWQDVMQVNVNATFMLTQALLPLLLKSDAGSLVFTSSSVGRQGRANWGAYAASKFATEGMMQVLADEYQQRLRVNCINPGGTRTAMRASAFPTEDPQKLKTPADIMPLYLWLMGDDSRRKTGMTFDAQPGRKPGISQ
UniProt P00550, sequence (P00550 whole entry): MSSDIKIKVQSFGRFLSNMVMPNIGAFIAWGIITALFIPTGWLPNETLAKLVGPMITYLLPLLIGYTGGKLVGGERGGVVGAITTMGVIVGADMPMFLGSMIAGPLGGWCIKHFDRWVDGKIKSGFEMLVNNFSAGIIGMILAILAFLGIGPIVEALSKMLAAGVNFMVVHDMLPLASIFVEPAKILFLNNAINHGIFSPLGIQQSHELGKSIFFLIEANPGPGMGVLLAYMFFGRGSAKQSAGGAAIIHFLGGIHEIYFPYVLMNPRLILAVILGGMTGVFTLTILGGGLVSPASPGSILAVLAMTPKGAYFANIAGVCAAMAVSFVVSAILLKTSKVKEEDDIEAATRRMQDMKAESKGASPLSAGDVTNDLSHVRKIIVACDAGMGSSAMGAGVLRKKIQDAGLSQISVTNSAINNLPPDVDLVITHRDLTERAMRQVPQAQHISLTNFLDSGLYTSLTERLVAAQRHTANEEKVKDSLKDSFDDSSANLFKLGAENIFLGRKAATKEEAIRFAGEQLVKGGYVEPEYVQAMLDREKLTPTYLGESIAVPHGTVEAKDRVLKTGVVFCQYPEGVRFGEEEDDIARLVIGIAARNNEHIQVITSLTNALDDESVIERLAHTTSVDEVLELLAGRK
UniProt P76556, sequence (P76556 whole entry): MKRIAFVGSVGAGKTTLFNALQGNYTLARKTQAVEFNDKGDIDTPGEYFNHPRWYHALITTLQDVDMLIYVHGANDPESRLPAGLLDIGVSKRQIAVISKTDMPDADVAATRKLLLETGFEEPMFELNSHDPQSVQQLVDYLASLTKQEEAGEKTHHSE
UniProt P76545, sequence (P76545 whole entry): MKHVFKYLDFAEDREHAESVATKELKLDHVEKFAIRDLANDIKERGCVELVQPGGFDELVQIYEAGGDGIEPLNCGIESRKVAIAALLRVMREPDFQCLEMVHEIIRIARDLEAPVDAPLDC
UniProt P07013, sequence (P07013 whole entry): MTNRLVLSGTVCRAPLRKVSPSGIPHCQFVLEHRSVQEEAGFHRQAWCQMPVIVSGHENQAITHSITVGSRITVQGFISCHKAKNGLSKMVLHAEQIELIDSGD

| Target | log2 fold change |
| --- | --- |
| UniProt P31808 (peptide sequence: TGMTFDAQPGR, peptide start residue: 236) | -0.533 |
| UniProt P37313 (peptide sequence: GTKDQIFNNPR, peptide start residue: 244) | 1.01 |
| UniProt P00550 (peptide sequence: GASPLSAGDVTNDLSHVRK, peptide start residue: 361) | 0.413 |
| UniProt P27249 (peptide sequence: VEDLFIIATADRR, peptide start residue: 854) | 0.328 |
| UniProt P37747 (peptide sequence: DKDSLASK, peptide start residue: 216) | -0.827 |
| UniProt P39280 (peptide sequence: IHSRLPIVIPAR, peptide start residue: 193) | 1.51 |
| UniProt P09980 (peptide sequence: AANILIANNPHVFEKR, peptide start residue: 286) | -3.41 |
| UniProt P37177 (peptide sequence: VANIYDSLHPAMLR, peptide start residue: 636) | 0.572 |
| UniProt P07648 (peptide sequence: VKAHLTCLHTR, peptide start residue: 776) | 1.26 |
| UniProt P36672 (peptide sequence: LRFVLNQPANARPK, peptide start residue: 33) | 0.581 |
| UniProt P76545 (peptide sequence: YLDFAEDREHAESVATK, peptide start residue: 7) | -2.38 |
| UniProt P28904 (peptide sequence: LDVVNLISKDPR, peptide start residue: 199) | -0.478 |
| UniProt Q46856 (peptide sequence: IDAAIAATR, peptide start residue: 323) | -1.68 |
| UniProt P75960 (peptide sequence: LHGAHTVELNLEPSQVGNEFAEK, peptide start residue: 231) | 0.525 |
| UniProt P13857 (peptide sequence: TVQGNVMLHQR, peptide start residue: 54) | -0.406 |
| UniProt P23883 (peptide sequence: ALSLAIENR, peptide start residue: 13) | -2.59 |

| Target | log2 fold change |
| --- | --- |
| UniProt P36999 (peptide sequence: RYPQVTFCVASSHR, peptide start residue: 128) | -0.656 |
| UniProt P42632 (peptide sequence: IKALPTYR, peptide start residue: 593) | 0.596 |
| UniProt P76556 (peptide sequence: IAFVGSVGAGK, peptide start residue: 4) | -0.693 |
| UniProt P0DPP7 (peptide sequence: NKYLNSTR, peptide start residue: 41) | 0.633 |
| UniProt P31470 (peptide sequence: EGEGVTITNLR, peptide start residue: 74) | -0.324 |
| UniProt P0ADA3 (peptide sequence: IATMGSTGTSSTR, peptide start residue: 346) | 0.385 |
| UniProt P37440 (peptide sequence: LADELCGR, peptide start residue: 45) | -0.817 |
| UniProt P37636 (peptide sequence: QDYDTAR, peptide start residue: 137) | 0.264 |
| UniProt P08839 (peptide sequence: TSHTSIMAR, peptide start residue: 187) | 0.443 |
| UniProt P07023 (peptide sequence: KVEHWFGDYAQR, peptide start residue: 345) | 0.528 |
| UniProt P07013 (peptide sequence: LVLSGTVCR, peptide start residue: 5) | -0.606 |
| UniProt P14377 (peptide sequence: LVALGHLAAGVAHEIR, peptide start residue: 242) | 1.01 |
| UniProt P0CB39 (peptide sequence: QYYMNQQR, peptide start residue: 350) | -0.737 |
| UniProt P15031 (peptide sequence: TVFSVEAEIHPEPVSGRPMCLMR, peptide start residue: 233) | 1.33 |
| UniProt P0A9J4 (peptide sequence: HTEIDYINGFLLRR, peptide start residue: 254) | 0.895 |
